# PubChem BioAssay (NCATS)
# Records with an inconclusive call do not appear. Where a call stands in place of a potency, no number is given. More than one record can exist for a structure, and the calls need not agree. Activity calls are given as the source filed them. The call rests on the fitted dose curve; in most records, active means well fitted curve in the direction sought with a large enough effect; inconclusive means small, poorly fitted or top-dose-only effect, or another doubt; inactive means no such curve, though single readings can be large; an effect the other way counts as inactive or inconclusive.
# Assays:
# MKL-1 = assay: qHTS assay to identify novel small-molecules to repurpose for Merkel cell carcinoma treatment (AID 1296009); settings: MCC and control cell lines, CellTiter-Glo viability, 72 h; series mostly up to 46 µM; further: nearly all actives have a fitted effect of over 60% in size; further: potency means the concentration at half of the fitted maximal effect
# How it was run: (§1)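 Cell viability measured by CellTiter-Glo following 72 hr compound treatment at 37 degree celsius, with NPC and MIPE libraries tested in 8- and 11-point concentration series.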
# MKL-2 = assay: as above; settings: MCC and control cell lines, CellTiter-Glo viability, 72 h; series mostly up to 46 µM
# How it was run: as §1
# NIH3T3 = assay: as above; settings: MCC and control cell lines, CellTiter-Glo viability, 72 h; at 44.8 µM (top of the series) unless noted
# How it was run: as §1
# UISO = assay: as above; settings: MCC and control cell lines, CellTiter-Glo viability, 72 h; series mostly up to 46 µM
# How it was run: as §1
# WaGa = assay: as above; settings: MCC and control cell lines, CellTiter-Glo viability, 72 h; series mostly up to 46 µM
# How it was run: as §1
# C33A = assay: Primary qHTS to identify gynecologic anti-cancer compounds using libraries of approved drugs and bioactive compounds (AID 1345084); settings: Gynecologic cancer cell panel viability, ATPlite luminescence, 48 h; series mostly up to 57.5 µM; further: nearly all actives have a fitted effect of over 55% in size; further: potency means the concentration at half of the fitted maximal effect
# How it was run: (§2)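 Cell viability after 48 h drug treatment, ATPlite luminescence readout; five doses.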
# CAOV3 = assay: as above; settings: Gynecologic cancer cell panel viability, ATPlite luminescence, 48 h; series mostly up to 57.5 µM
# How it was run: as §2
# Es-2 = assay: as above; settings: Gynecologic cancer cell panel viability, ATPlite luminescence, 48 h; series mostly up to 57.5 µM
# How it was run: as §2
# HeLa = assay: as above; settings: Gynecologic cancer cell panel viability, ATPlite luminescence, 48 h; series mostly up to 57.5 µM
# How it was run: as §2
# Hek293T = assay: as above; settings: Gynecologic cancer cell panel viability, ATPlite luminescence, 48 h, control line for the selectivity index; series mostly up to 57.5 µM
# How it was run: as §2
# JEG-3 = assay: as above; settings: Gynecologic cancer cell panel viability, ATPlite luminescence, 48 h; series mostly up to 57.5 µM
# How it was run: as §2
# OV90 = assay: as above; settings: Gynecologic cancer cell panel viability, ATPlite luminescence, 48 h; series mostly up to 57.5 µM
# How it was run: as §2
# PA-1 = assay: as above; settings: Gynecologic cancer cell panel viability, ATPlite luminescence, 48 h; series mostly up to 57.5 µM
# How it was run: as §2
# SKOV3 = assay: as above; settings: Gynecologic cancer cell panel viability, ATPlite luminescence, 48 h; series mostly up to 57.5 µM
# How it was run: as §2
# Tov-21-G = assay: as above; settings: Gynecologic cancer cell panel viability, ATPlite luminescence, 48 h; series mostly up to 57.5 µM
# How it was run: as §2
# Tov112D = assay: as above; settings: Gynecologic cancer cell panel viability, ATPlite luminescence, 48 h; series mostly up to 57.5 µM
# How it was run: as §2
# CASKI = assay: as above; settings: Gynecologic cancer cell panel viability, ATPlite luminescence, 48 h; series mostly up to 57.5 µM
# How it was run: as §2
# [1] = Drug repurposing screens with cells derived from glioblastoma tumor samples (AID 1345199); settings: GBM patient neurospheres viability, ATP luminescence, 48 h; further: nearly all actives have a fitted effect of over 40% in size
# How it was run: (§3)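 Primary testing used CD133+ neurospheres from four GBM patients, seven concentrations, 48 h exposure and ATP-based viability; confirmation added three slower-growing patient lines.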
# astro = assay: as above; settings: viability, ATP luminescence, 48 h; series mostly up to 45.9 µM
# How it was run: as §3
# [2] = at 45.9 µM (top of the series), tumour line B
# [3] = at 45.9 µM (top of the series), tumour line D
# [4] = at 46.1 µM (top of the series), tumour line C
smiles,measurement,setting,value
CC(C)(C)c1cc(C(=O)O)c(NC(=O)Nc2ccc3[nH]ncc3c2)s1,Potency,MKL-1,inactive
same,Potency,MKL-2,inactive
same,outcome,NIH3T3,inactive
same,Potency,UISO,inactive
same,Potency,WaGa,inactive
same,Potency,C33A,inactive
same,Potency,CAOV3,inactive
same,Potency,Es-2,inactive
same,Potency,HeLa,inactive
same,Potency,Hek293T,inactive
same,Potency,JEG-3,inactive
same,Potency,OV90,inactive
same,Potency,PA-1,inactive
same,Potency,SKOV3,inactive
same,Potency,Tov-21-G,inactive
same,Potency,Tov112D,inactive
CN(C)CCC=C1c2ccccc2COc2ccc(CC(=O)O)cc21,Potency,MKL-1,inactive
same,Potency,MKL-2,inactive
same,outcome,NIH3T3,inactive
same,Potency,UISO,inactive
same,Potency,WaGa,inactive
CCC(=O)O[C@]1(C(=O)CO)CC[C@H]2[C@@H]3CCC4=CC(=O)CC[C@]4(C)[C@@H]3CC[C@@]21C,Potency,MKL-1,inactive
same,Potency,MKL-2,inactive
same,outcome,NIH3T3,inactive
same,Potency,UISO,inactive
same,Potency,WaGa,inactive
CCCCCN(C)CCC(O)(P(=O)(O)O)P(=O)(O)O,Potency,MKL-1,inactive
same,Potency,MKL-2,inactive
same,outcome,NIH3T3,inactive
same,Potency,UISO,inactive
same,Potency,WaGa,inactive
COc1cccc(-c2cc(=O)c3ccccc3o2)c1N,Potency,MKL-1,inactive
same,Potency,MKL-2,inactive
same,outcome,NIH3T3,inactive
same,Potency,UISO,inactive
same,Potency,WaGa,inactive
Clc1ccc(C(c2ccc(Cl)cc2)n2cc[n+](CC(OCc3ccc(Cl)cc3Cl)c3ccc(Cl)cc3Cl)c2)cc1 (stereo unspecified),Potency,MKL-1,20.9 µM (active)
same,Potency,MKL-2,10.5 µM (active)
NC(=O)NN=Cc1ccc([N+](=O)[O-])o1,Potency,MKL-1,inactive
same,Potency,MKL-2,inactive
same,outcome,NIH3T3,inactive
same,Potency,UISO,inactive
Cc1cccc(C)c1OCC(C)N (stereo unspecified),Potency,MKL-1,inactive
same,Potency,MKL-2,inactive
same,outcome,NIH3T3,inactive
same,Potency,UISO,inactive
same,Potency,WaGa,inactive
same,Potency,C33A,inactive
same,Potency,CAOV3,inactive
same,Potency,CASKI,inactive
same,Potency,Es-2,inactive
same,Potency,HeLa,inactive
same,Potency,Hek293T,inactive
same,Potency,JEG-3,inactive
same,Potency,OV90,inactive
same,Potency,PA-1,inactive
same,Potency,Tov-21-G,inactive
same,Potency,Tov112D,inactive
same,"activity, negative = cell killing",[1]; [2],-9.46% (inactive)
same,"activity, negative = cell killing",[1]; [3],4.9% (inactive)
same,"activity, negative = cell killing",[1]; [4],3.32% (inactive)
same,Potency,astro,inactive
O=C(O)c1cc(-c2ccccc2)nc2ccccc12,Potency,MKL-1,inactive
same,Potency,MKL-2,inactive
same,outcome,NIH3T3,inactive
same,Potency,UISO,inactive
same,Potency,WaGa,inactive
same,Potency,C33A,inactive
same,Potency,CASKI,inactive
same,Potency,Es-2,inactive
same,Potency,HeLa,50.1 µM (active) and inactive
same,Potency,Hek293T,inactive
same,Potency,JEG-3,inactive
same,Potency,OV90,inactive
same,Potency,PA-1,inactive
same,Potency,SKOV3,28.2 µM (active) and inactive
same,Potency,Tov-21-G,inactive
same,Potency,Tov112D,inactive
same,"activity, negative = cell killing",[1]; [2],-26% (inactive)
same,"activity, negative = cell killing",[1]; [3],-24.8% (inactive)
same,"activity, negative = cell killing",[1]; [4],-23% (inactive)
